From PubChem
SARS PLP yeast: qHTS of Yeast-based Assay for SARS-CoV PLP; actives 0.19% (n = 330,000); Potency, µM (series often up to 32.9 µM), without a hit: at the highest dose activity, positive = growth rescue, actives largely listed as activators; S. cerevisiae expressing SARS-CoV PLpro, growth rescue; also: 0% is about no effect; nearly all actives have a fitted effect of over 55% in size
Pf growth 48h: Primary qHTS for delayed death inhibitors of the malarial parasite plastid, 48 hour incubation | P. falciparum luciferase growth in erythrocytes, 48 h | Potency, µM (titrated, usually from 28.7 µM), for the others: at the top dose activity change, negative = inhibition, usual class: inhibitors | actives 5.9% (n = 310,000); active = well fitted inhibition curve with a large enough effect; inconclusive = small, poorly fitted or top-dose-only effect, or another doubt; inactive = no such curve, though single readings can be large or run the other way; also: % is scaled to controls: 0 for no effect and ±100 for the full control effect
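Luminescence readout; reporter = integrated firefly luciferase in P. falciparum. RBC culture at 2% hematocrit, 0.1% parasitemia final, 37 C/5% CO2; decreased signal taken as growth inhibition.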
NS1 inh: qHTS Assay for Inhibitors of Influenza NS1 Protein Function; Potency, µM (series often up to 46.1 µM), for the others: at the top dose activity, positive = more growth; actives 0.4% (n = 270,000); AID 2326, 2010; also: actives are rising curves; nearly all actives have a fitted effect of over 50% in size
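Growth recovery, yeast-based: influenza A NS1 expressed in S. cerevisiae causes slow growth, and suppressors are detected by OD600. The parent strain without NS1 is used as positive control.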
Pf growth 96h: Primary qHTS for delayed death inhibitors of the malarial parasite plastid, 96 hour incubation. actives 6.9% (n = 320,000). P. falciparum luciferase reporter growth, 96 h. Potency, µM (doses to about 28.7 µM), without a hit: at the highest dose activity change, negative = inhibition, hits mostly inhibitors. AID 504834, 2011; active = well fitted inhibition curve with a large enough effect; inconclusive = small, poorly fitted or top-dose-only effect, or another doubt; inactive = no such curve, though single readings can be large or run the other way; also: % is scaled to controls: 0 for no effect and ±100 for the full control effect
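Erythrocytes infected with luciferase-expressing P. falciparum were dispensed at 2% hematocrit and 0.05% parasitemia (final), then incubated with compounds 96 hours at 37 C in 5% CO2. Luminescence after detection reagent addition reported growth.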
* marks the source's active call; other numbers are inactive results; ? = inconclusive; / = not tested or not shown; [ ] = remark or other dose. Most compounds without a hit are left out; they make up all but 10% or so of the library. Unless noted, calls follow the shape of the full dose curve. Potency is read from the fitted curve at half-maximal effect.

SMILES | SARS PLP yeast | Pf growth 48h | NS1 inh | Pf growth 96h
CC(C)c1ccc(/C=C/C(=O)NC(=S)Nc2ccc(CN3CCOCC3)cc2)cc1 | -6% | ? | 25% | 5.2µM*
CCOC(=O)C1CCCN(c2c(Nc3ccc(C)c(C)c3)c(=O)c2=O)C1 (stereo unspecified) | 5% | 8.3µM* | -1% | -16%
Cc1nc(CNS(=O)(=O)c2ccc(F)cc2)cs1 | -1% | 15% | 0% | -21%
CC(C)(C)NC(=S)NC(=O)C12CC3CCC(CC(C3)C1)C2 | -12% | 10µM* | -10% | 0%
Cc1ccc(NS(=O)(=O)c2ccc3c(c2)NC(=O)CCS3)cc1F | 19% | 9.3µM* | 4% | -20%
Cc1c(O)ccc2c(-c3ccccc3)cc(=O)oc12 | -1% | ? | 9% | -13%
CC(C)CCNC(=O)C1CCC(CNc2c(N3CCCC3)c(=O)c2=O)CC1 (stereo unspecified) | 3% | 12µM* | -6% | -5%
CSCC(=O)N1CCc2ccc(NC(=O)c3ccccc3Cl)cc2C1 | -2% | -8% | -11% | ?
CC1CCCCC1NC(=O)COc1ccccc1C#N (stereo unspecified) | -8% | -28% | / | -29%
COCCN(C(=O)COC(=O)/C=C/c1cccc(C(F)(F)F)c1)c1c(N)n(CC(C)C)c(=O)[nH]c1=O | -6% | / | / | /
COCCN(Cc1cn[nH]c1-c1ccc2cc(OC)ccc2c1)C(C)C | 0% | 15% | -26% | 12µM*
Clc1ccccc1/C=N/Nc1cc(N2CCOCC2)ncn1 | 0% | 121% | 0% | 8.3µM*
Cc1sc2nc(SCc3ccccc3)n(Cc3ccco3)c(=O)c2c1C | 0% | 2% | ? | -28%
Cc1ccc(S(=O)(=O)N2CCN(C(=O)CC(C)n3nc(C)c(Cl)c3C)CC2)cc1C (stereo unspecified) | 0% | ? | -6% | 12µM*
Cc1sc2nc(SCC(=O)C(C)(C)C)n(Cc3ccco3)c(=O)c2c1C | 7% | 3.7µM* | 0% | 10µM*
COc1cccc(CNC(=O)CCC(=O)N2CC(C)Oc3ccccc32)c1OC (stereo unspecified) | -11% | 17% | 12% | 5.2µM*
Cc1ccc(NC(=O)COC(=O)c2ccc3c(c2)NC(=O)C2CCCN32)cc1 (stereo unspecified) | -9% | 10µM* | 6% | 11%
CCN(CC)S(=O)(=O)c1ccc(C(C)NCC(=O)Nc2ccccc2C(=O)NC2CC2)cc1 (stereo unspecified) | -1% | 10µM* | / | ?
Cc1ccc(S(=O)(=O)N2CCOCC2)cc1N/N=C(\C#N)c1nc2ccccc2[nH]1 | 0% | ? | ? | 3.3µM*
Cc1c(C)c2c(OCC(=O)N3CCC(O)CC3)cc3c(c2oc1=O)CCC(C)(C)O3 | 4% | 13µM* | -5% | 7.4µM*
CCN(CC)CCn1c(=N)n(CCO)c2ccccc21 | 1% | -10% | 0% | ?
CCOC(=O)c1c(C)[nH]c(C(=O)N/N=C\c2ccccc2Cl)c1C | 11% | ? | 6% | 9.3µM*
O=C(NCC1CCN(Cc2ccc(Cl)cc2)CC1)C1CCCN(c2ncnc3c2nc2n3CCCCC2)C1 (stereo unspecified) | 0% | 12µM* | -1% | 3%
CCc1nc(SCC(=O)NCc2ccc(F)cc2)c2c(=O)n(C)c(=O)n(C)c2n1 | ? | 5% | 13% | 32%
Cc1ccc(Oc2cc(NN3CCCCC3)c([N+](=O)[O-])cc2[N+](=O)[O-])c(Cl)c1 | -15% | ? | 22% | 13µM*
SMILES | SARS PLP yeast | Pf growth 48h | NS1 inh | Pf growth 96h
OCCC1CN(Cc2nc3ccc(F)cc3[nH]2)CCN1C1CCCC1 (stereo unspecified) | 0% | 11% | 0% | 3%
Cc1oc2c(cc(NS(=O)(=O)c3ccc(C(C)C)cc3)c3ccccc32)c1C(=O)O | -3% | 17% | 22% | ?
O=C(O)CN1C(=O)/C(=C/c2ccccc2Br)Oc2ccccc21 | -3% | 27% | ? | 37%
CCOC(=O)c1cccc(NC(=O)C2(S(=O)(=O)c3ccc(Cl)cc3)CC2)c1 | 15% | -14% | 4% | 225%
C=CCN(C(=O)Nc1ccccc1)C1CC(=O)N(c2ccc(OC)cc2)C1=O (stereo unspecified) | 5% | 5% | -4% | 12µM*
COc1cccc(OC)c1C(=O)NC(=S)Nc1ccc2c(c1)C(=O)N(C)C2=O | 15% | 1.7µM* | 5% | ?
O=C(CN1C(=O)NC2(CCCC2)C1=O)Nc1cc(Cl)ccc1N1CCCCC1 | 1% | ? | -11% | 13µM*
FC(F)(F)c1nnc2ccc(N3CCOCC3)nn12 | 3% | 21% | -1% | /
O=C(NC1CCCCC1)C(c1cccs1)N(CCCN1CCOCC1)C(=O)c1ccc(-c2ccccc2)[nH]1 (stereo unspecified) | 0% | 1.7µM* | -3% | 3%
CC(Oc1ccc(F)cc1)C(=O)Nc1cc(C(F)(F)F)ccc1-n1cncn1 (stereo unspecified) | -1% | 0.59µM* | / | 0.41µM*
Cc1cn(-c2cc(C(=O)Nc3ccc(C)c(NC(=O)C(=O)c4c[nH]c5ccccc45)c3)cc(C(F)(F)F)c2)cn1 | 1% | 1µM* | -4% | ?
CN1CCN(c2ncnc3c2[nH]c2ccc(F)cc23)CC1 | 3% | 2.9µM* | 1% | ?
Cc1ccc(NC(=O)Nc2ccc3c(c2)nc(C)n3C)cc1C | 0% | 127% | 0% | ?
Nc1cc(OC(=O)c2c(F)cccc2Cl)nn1S(=O)(=O)c1ccccc1 | 4% | 23% | -3% | 10µM*
COc1ccc(C(=O)/C=C/c2cn(CN3CCN(C)CC3)c3ccccc23)cc1 | -15% | / | -109% | ?
COc1ccc(N(CC(=O)O)N=O)cc1 | / | / | -3% | /
CN(Cc1ccco1)C(=O)CN1C(=O)NC(c2ccccc2)(c2ccccc2)C1=O | -5% | ? | / | ?
Cc1ccc(CNC(=O)C2CC(c3cccc([N+](=O)[O-])c3)=NO2)cc1 (stereo unspecified) | 1% | 2.6µM* | -7% | 42%
O=C(NCC(c1cccs1)N1CCOCC1)c1ccccc1NS(=O)(=O)c1cc([N+](=O)[O-])ccc1Cl (stereo unspecified) | -5% | ? | 25% | 13µM*
Cc1ccc(NC(=O)c2cccs2)cc1NC(=O)c1ccc(F)cc1 | -4% | -7% | 7% | 10µM*
COc1cc(SC#N)ccc1N=Cc1c(C)[nH]n(-c2ccc(C)c(C)c2)c1=O | -78% | 5.2µM* | -4% | -28%
CCC(C)c1ccccc1NC(=S)NC(=O)c1ccco1 (stereo unspecified) | 4% | ? | -28% | -18%
O=C(CCCOc1ccc(Cl)cc1)N1CCCCC1 | -7% | 70% | -18% | /
NNC(=O)CN1C(CN2CCOCC2)=Nc2ccc(Br)cc2C1c1ccccc1 (stereo unspecified) | 1% | ? | 7% | 13µM*
OCCNc1nc(-c2ccccc2)nc2ccccc12 | -3% | 9% | / | -15%
O=C(NCCN1CCOCC1)c1cc2cc([N+](=O)[O-])ccc2s1 | 1% | 13% | 2% | 34%
